# Test results published in PubChem BioAssay (NCATS).
# Records with an inconclusive call do not appear. Where a call stands in place of a potency, no number is given. Activity calls are given as the source filed them. Unless noted, calls follow the shape of the dose curve; as a rule, active = well fitted curve in the direction sought with a large enough effect; inconclusive = small, poorly fitted or top-dose-only effect, or another doubt; inactive = no such curve, though single readings can be large; an effect the other way counts as inactive or inconclusive.
# Experiments:
# [1] = Cytometric Cell-Based qHTS for Inhibitors of the mTORC1 Signaling Pathway in MEF (Tsc2-/-, p53-/-) Cells (AID 2660);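 also: Tsc2 and p53 null MEFs carrying empty vector with compound for 24 h; percent of cells above a phospho-rpS6 to PI ratio cutoff in each well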
# Procedure, shortened: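 Immunofluorescence qHTS of rpS6 Ser235/236 phosphorylation: MEFs (Tsc2-/-, p53-/-) treated 24 h, 37 C, in DMEM + 10% FBS. Alexa-488 signal normalized to PI count, referenced to rapamycin (7.5 nM) and DMSO; PI cell number recorded for viability.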
# [2] = High Content Imaging Cell-Based qHTS for Inhibitors of the mTORC1 Signaling Pathway in MEF (Tsc2-/-, p53-/-) Cells (AID 2666); details: at 38.3 µM (top of the series);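 also: percent of cells scored positive for phospho-rpS6 Ser235/236 immunostaining by imaging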
# Procedure, shortened: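 Cells were plated, dosed with compound after 24 hrs, and incubated another 24 hrs at 37 degree Celsius. Fixed cells were immunostained for phospho-rpS6 Ser235/236 and counterstained, and the normalized signal was scored as % active cells against rapamycin and DMSO controls.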
# [3] = High Content Imaging Cell-Based qHTS for Inhibitors of the mTORC1 Signaling Pathway in MEF Cells (AID 2667);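 also: Tsc2-/- p53-/- MEFs stably re-expressing wild-type Tsc2 exposed 24 h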
# Procedure, shortened: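 Immunofluorescence for rpS6 phosphorylation in MEFs of Tsc2-/-, p53-/- background rescued with WT Tsc2. Compound exposure lasted 24 hrs. Inhibition was scored against rapamycin-treated control wells.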
# [4] = target: Ubiquitin carboxyl-terminal hydrolase 2 (Homo sapiens) (UniProt O75604); test: qHTS Validation Assay for Inhibitors of Ubiquitin-specific Protease USP2a Using CHOP2 as the Reporter (AID 463106)
# Procedure, shortened: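 10nM USP2 core + cpd, 30min RT; add 25nM Ub-CHOP2/25nM substrate; 60min RT; FI 485/531nm. Buffer Tris pH 8.0, CaCl2, BME, CHAPS. Norm. to NEM = 100% inhibition; time-zero read flags fluorescent artifacts.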
# [5] = target: Tumor susceptibility gene 101 protein (Homo sapiens) (UniProt Q99816); test: qHTS Validation Assay for Iinhibitors of HIV-1 Budding by Blocking the Interaction of PTAP/TSG101 (AID 485342; calls by dose curve)
# Procedure, shortened: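 Binding of a FITC-tagged PTAP-motif peptide (50 nM) to the Tsg101 binding domain (10 uM) is monitored by fluorescence polarization. Compounds are pin-delivered before peptide addition, and incubation runs 20 min at room temperature.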
# [6] = target: Beta-2 adrenergic receptor (Homo sapiens) (UniProt P07550); test: qHTS validation assay of beta-arrestin-biased ligands of beta2-adrenergic receptor (AID 485366)
# Procedure, shortened: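 Arrestin-recruitment (Tango) reporter: ligand-bound beta2-AR recruits beta-arrestin, releasing tTA, which upregulates luciferase. Titrations of up to 46 microM incubated 18 hr at 37 degrees C before luminescent readout.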
# [7] = target: Thioredoxin reductase 1, cytoplasmic (Rattus norvegicus) (UniProt O89049); test: qHTS Assay for Substrates of Mammalian Selenoprotein Thioredoxin Reductase 1 (TrxR1) (AID 488772);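 also: NADPH fluorescence in the first read after selenite addition and not the 8 min delta; a drop in NADPH fluorescence below the no-compound background marks a TrxR1 substrate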
# Procedure, shortened: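 Quantitative HTS in Tris-HCl buffer at pH 7.5 with EDTA and Tween-20, using rat TrxR1, 400 uM NADPH and 400 uM selenite (final). A fall in initial NADPH fluorescence relative to background marked substrate behaviour.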
# [8] = target: Thioredoxin reductase 1, cytoplasmic (Rattus norvegicus) (UniProt O89049); test: qHTS Assay for Inhibitors of Mammalian Selenoprotein Thioredoxin Reductase 1 (TrxR1) (AID 488773);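 also: drop in NADPH fluorescence over an 8 min run after selenite addition; nearly all actives have a fitted effect of over 40% in size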
# Procedure, shortened: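 Steps: enzyme (90 nM) plus NADPH (400 uM final), 5 min at ~22 deg C; compound added, 15 min; selenite (400 uM final) added; fluorescence followed for 8 min. Concentration-response curves derived from the normalized delta values.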
# [9] = target: Flap endonuclease 1 (Homo sapiens) (UniProt P39748); test: qHTS Validation Assay for the Inhibitors of Human Flap endonuclease 1 (FEN1) (AID 488816)
# Procedure, shortened: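 Readings taken at 0 and 15 min after starting the reaction with 50 nM (final) substrate supplied the signal. Compounds had first sat with 10 nM FEN1 reagent for 15 min at room temperature. Values come from Hill-equation concentration-response fits.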
# [10] = target: M-phase phosphoprotein 8 (Homo sapiens) (UniProt Q99549); test: qHTS Validation Assay for Inhibitors for MPP8 Chromodomain Interactions with Methylated Histone Tails (AID 488949);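 also: 50 nM MPP8 with 50 nM peptide preformed then compounds added for 30 min; AlphaScreen signal from MPP8 chromodomain bound to biotinylated H3K9me3 peptide; top concentration of the series differs between compounds; nearly all actives have a fitted effect of over 55% in size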
# Procedure, shortened: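 50 nM MPP8 + 50 nM b-H3K9me3 peptide, PBS pH 7.4/0.01% Tween-20, 30 min RT; + cpd 30 min RT; + AlphaScreen donor/Ni-chelate acceptor beads 10 ug/mL final, 30 min dark; luminescence read.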
# [11] = target: Chromobox protein homolog 1 (Homo sapiens) (UniProt P83916); test: qHTS Validation Assay for Inhibitors of HP1-beta Chromodomain Interactions with Methylated Histone Tails (AID 488953);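 also: loss of AlphaScreen luminescence from HP1-beta binding biotinylated H3K9me3 peptide; nearly all actives have a fitted effect of over 50% in size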
# Procedure, shortened: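 HP1-beta (50 nM) preformed 30 min with biotinylated H3(1-18)K9me3 peptide (50 nM) in PBS pH 7.4, 0.01% Tween-20. Compounds added for 30 min at room temperature. Complex disruption read by AlphaScreen with streptavidin donor/nickel chelate acceptor beads (10 ug/mL each).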
# [12] = target: Methanococcus maripaludis chaperonin (MmCpn) (UniProt Q6LX38); test: High-Throughput Screening for Modulators of Cytosolic Chaperonin Activity: MmCpn Primary Screen (AID 488978);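 also: 50 nM MmCpn enzyme hydrolysing 30 µM ATP at 37 °C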
# Procedure, shortened: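 Steps: chaperonin 50 nM final; add compound, 5 min RT; start with ATP, 30 uM final; hold 10 min at 37C; add ADP Transcreener HTRF reagent, 5 min; read ex 320, em 590 and 665 nm.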
# [13] = target: Ferritin light chain (Equus caballus) (UniProt P02791); test: qHTS Validation Assay for Identification of Novel General Anesthetics (AID 2323)
# Procedure, shortened: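 Fluorescence at 535 nm (excitation 380 nm) reported loss of 1-AMA binding to horse-spleen apoferritin (10 uM) in PBS with 50% saturated 1-aminoanthracene, after 10 min room-temperature incubation with compound; values from Hill fits of normalized response.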
# [14] = target: ATP-dependent DNA helicase Q1 (Homo sapiens) (UniProt P46063); test: qHTS Validation Assay for Inhibitors of RecQ-Like Dna Helicase 1 (RECQ1) (AID 2353)
# Procedure, shortened: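 50 nM RECQ1T1 preincubated 15 min with compound in Tris pH 8.0 buffer with MgCl2, DTT, Tween-20 and 2.5 ug/ml poly(dI-dC); started with 200 nM TAMRA/BHQ-2 forked duplex and 2 mM ATP. Unwinding read as fluorescence (525/598 nm), two reads 2 h apart.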
# [15] = qHTS Validation Assay to Find Inhibitors of Chronic Active B-Cell Receptor Signaling (AID 485345; active = well fitted curve in the direction sought with a large enough effect in the main read-out, with a control signal flat, not every such curve was filed as active)
# Procedure, shortened: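 Read-out: ratio of filter-corrected green (IkappaBalpha fusion) to red (native) luciferase signal in doxycycline-induced TMD8 cells after 4 h at 37C. Titration spanned 46 uM–3 nM; Data were normalised to basal cells and 10 uM MG-132 wells.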
# [16] = target: ATP-dependent 6-phosphofructokinase (Trypanosoma brucei brucei) (UniProt O15648); test: qHTS Validation Assay to Find Inhibitors of T. brucei phosphofructokinase (AID 485368); also: potency is read from the fitted curve at half-maximal effect
# Procedure, shortened: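 Steps: substrate mix (0.5 mM F6P, 0.1 mM ATP, MgCl2, TEA pH 8.0); compound; 1.25 nM T. brucei PFK; 45 min RT; ATP depletion 10 min; ADP-to-ATP detection 10 min; luminescence read; curve fitting and classification.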
# [17] = Quantitative high throughput screen for delayed death inhibitors of the malarial parasite plastid, 96 hour incubation (AID 488745); also: nearly all actives have a fitted effect of over 70% in size; also: potency is read from the fitted curve at half-maximal effect
# Procedure, shortened: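 Luciferase-expressing P. falciparum in erythrocytes (2% hematocrit, 0.1% parasitemia) incubated with compound for 96 h at 37 C, 5% CO2, in RPMI 1640 with 0.5% Albumax. Growth inhibition read as decreased luminescence.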
# [18] = target: Transient receptor potential cation channel subfamily V member 1 (Homo sapiens) (UniProt Q8NER1); test: HTS Assay for Compounds that Act as Enhancers of the Vanilloid Receptor 1 (AID 488979)
# Procedure, shortened: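 Calcium influx kinetics via Fluo-8 (480/520 nm) in TRPV1-expressing cells, 2000/well cultured overnight at 35.5C. Compound-alone read 3 min (agonist phase), followed by EC20 capsaicin challenge for 2 min (enhancer phase).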
# [19] = Validation screen for small molecules that induce DNA re-replication in MCF 10A normal breast cells (AID 463097); also: nearly all actives have a fitted effect of over 60% in size
# Procedure, shortened: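 Image-based qHTS: normal breast cells are incubated with compound for 48 hr, stained with Hoechst, and scanned for total nuclear fluorescence. Compounds raising the fraction of nuclei with elevated DNA content count as re-replication inducers.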
# Chain of Thioredoxin reductase 1, cytoplasmic (Rattus norvegicus) (O89049 whole entry, looked up): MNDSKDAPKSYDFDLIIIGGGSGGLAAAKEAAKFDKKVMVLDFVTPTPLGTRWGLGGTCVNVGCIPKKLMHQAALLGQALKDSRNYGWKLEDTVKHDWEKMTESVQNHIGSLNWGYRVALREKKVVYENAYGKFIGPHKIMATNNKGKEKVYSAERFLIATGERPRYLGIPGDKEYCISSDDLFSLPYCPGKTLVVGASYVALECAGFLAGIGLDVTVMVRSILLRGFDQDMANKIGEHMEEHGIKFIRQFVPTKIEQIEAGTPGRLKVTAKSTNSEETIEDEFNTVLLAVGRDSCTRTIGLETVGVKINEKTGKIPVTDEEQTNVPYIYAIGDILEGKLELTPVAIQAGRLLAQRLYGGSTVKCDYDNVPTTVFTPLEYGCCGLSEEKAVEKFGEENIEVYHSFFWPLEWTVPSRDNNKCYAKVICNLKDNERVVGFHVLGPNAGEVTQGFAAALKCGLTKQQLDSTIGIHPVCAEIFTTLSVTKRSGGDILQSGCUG
# Chain of Tumor susceptibility gene 101 protein (Homo sapiens) (Q99816 whole entry, looked up, the tested form may be a part): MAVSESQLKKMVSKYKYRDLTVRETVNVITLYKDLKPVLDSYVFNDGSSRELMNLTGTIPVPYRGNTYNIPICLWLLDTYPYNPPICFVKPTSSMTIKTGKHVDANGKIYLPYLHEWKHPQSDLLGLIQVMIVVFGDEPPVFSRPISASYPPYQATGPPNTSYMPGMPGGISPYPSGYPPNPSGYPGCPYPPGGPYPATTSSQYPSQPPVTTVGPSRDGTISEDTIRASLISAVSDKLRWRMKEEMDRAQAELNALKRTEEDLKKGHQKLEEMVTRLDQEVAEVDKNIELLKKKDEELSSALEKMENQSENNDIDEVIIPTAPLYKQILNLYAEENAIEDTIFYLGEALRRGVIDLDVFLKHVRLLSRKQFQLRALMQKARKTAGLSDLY
# Chain of Ubiquitin carboxyl-terminal hydrolase 2 (Homo sapiens) (O75604 whole entry, looked up): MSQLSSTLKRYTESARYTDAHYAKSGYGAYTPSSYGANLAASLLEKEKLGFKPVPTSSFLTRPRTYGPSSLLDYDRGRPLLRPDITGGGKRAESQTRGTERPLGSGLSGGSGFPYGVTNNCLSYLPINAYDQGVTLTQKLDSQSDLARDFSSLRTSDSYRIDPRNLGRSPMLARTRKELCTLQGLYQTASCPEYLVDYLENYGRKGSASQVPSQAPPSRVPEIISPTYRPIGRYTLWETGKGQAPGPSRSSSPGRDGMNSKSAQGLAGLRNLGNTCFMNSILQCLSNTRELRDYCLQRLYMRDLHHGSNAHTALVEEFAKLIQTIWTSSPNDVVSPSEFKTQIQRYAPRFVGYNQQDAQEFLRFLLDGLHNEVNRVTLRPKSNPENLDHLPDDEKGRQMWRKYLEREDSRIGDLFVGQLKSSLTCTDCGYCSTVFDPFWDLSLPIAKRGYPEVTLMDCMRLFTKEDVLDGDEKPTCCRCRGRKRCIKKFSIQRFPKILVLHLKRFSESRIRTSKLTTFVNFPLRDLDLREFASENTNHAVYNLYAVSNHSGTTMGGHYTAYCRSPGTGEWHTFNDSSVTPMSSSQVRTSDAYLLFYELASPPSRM
# Chain of Chromobox protein homolog 1 (Homo sapiens) (P83916 whole entry, looked up): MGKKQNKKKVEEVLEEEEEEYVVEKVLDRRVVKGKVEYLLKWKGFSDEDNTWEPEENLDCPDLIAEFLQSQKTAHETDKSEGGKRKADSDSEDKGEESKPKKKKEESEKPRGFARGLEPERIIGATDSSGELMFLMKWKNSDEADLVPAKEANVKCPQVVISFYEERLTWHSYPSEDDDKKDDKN
# Chain of Beta-2 adrenergic receptor (Homo sapiens) (P07550 whole entry, looked up): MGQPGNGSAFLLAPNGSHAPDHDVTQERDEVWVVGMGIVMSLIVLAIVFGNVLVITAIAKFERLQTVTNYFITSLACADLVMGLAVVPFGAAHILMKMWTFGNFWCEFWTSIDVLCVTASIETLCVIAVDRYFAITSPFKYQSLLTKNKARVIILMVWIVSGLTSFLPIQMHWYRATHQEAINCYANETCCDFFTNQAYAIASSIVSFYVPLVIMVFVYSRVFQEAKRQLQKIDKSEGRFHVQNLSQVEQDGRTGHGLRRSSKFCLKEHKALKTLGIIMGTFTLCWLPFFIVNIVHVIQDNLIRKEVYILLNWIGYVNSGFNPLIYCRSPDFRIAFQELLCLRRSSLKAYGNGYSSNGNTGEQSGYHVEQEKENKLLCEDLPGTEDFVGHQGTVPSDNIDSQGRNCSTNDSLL
# Chain of M-phase phosphoprotein 8 (Homo sapiens) (Q99549 whole entry, looked up): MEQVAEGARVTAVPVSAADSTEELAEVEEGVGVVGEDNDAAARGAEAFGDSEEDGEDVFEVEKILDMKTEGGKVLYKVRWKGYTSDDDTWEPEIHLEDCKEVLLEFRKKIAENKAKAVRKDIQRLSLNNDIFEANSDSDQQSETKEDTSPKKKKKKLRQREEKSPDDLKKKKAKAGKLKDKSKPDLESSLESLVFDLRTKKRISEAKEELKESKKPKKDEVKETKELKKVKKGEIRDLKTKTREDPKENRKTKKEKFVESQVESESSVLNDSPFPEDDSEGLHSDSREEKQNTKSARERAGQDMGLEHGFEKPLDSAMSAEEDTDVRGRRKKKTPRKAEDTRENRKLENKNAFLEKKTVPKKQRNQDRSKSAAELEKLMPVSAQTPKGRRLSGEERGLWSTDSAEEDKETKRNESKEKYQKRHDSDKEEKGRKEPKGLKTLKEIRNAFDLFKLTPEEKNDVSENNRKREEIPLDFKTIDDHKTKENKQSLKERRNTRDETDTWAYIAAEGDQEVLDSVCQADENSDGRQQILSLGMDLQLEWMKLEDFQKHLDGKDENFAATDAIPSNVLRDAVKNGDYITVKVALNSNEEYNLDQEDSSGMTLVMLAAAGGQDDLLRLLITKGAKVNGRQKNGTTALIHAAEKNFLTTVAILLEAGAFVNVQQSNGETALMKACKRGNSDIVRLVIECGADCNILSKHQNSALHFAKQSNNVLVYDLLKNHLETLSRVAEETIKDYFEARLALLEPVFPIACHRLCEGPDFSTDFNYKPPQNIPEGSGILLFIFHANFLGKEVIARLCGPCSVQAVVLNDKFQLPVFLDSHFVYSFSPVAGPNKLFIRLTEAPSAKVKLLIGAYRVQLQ
# Chain of ATP-dependent 6-phosphofructokinase (Trypanosoma brucei brucei) (O15648 whole entry, looked up): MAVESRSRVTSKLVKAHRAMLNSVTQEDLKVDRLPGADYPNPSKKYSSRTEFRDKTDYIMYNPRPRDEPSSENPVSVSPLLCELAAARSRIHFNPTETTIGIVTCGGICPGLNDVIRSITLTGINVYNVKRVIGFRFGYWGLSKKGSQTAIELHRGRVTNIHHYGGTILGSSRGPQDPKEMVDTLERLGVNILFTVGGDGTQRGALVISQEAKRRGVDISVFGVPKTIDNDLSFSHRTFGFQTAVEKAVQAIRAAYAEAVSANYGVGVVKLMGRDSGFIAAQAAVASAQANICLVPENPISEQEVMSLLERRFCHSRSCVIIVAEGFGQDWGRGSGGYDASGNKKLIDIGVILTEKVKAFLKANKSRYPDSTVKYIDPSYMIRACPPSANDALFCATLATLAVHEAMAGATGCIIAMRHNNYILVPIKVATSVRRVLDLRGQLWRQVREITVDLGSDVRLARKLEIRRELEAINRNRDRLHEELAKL
# Chain of Transient receptor potential cation channel subfamily V member 1 (Homo sapiens) (Q8NER1 whole entry, looked up): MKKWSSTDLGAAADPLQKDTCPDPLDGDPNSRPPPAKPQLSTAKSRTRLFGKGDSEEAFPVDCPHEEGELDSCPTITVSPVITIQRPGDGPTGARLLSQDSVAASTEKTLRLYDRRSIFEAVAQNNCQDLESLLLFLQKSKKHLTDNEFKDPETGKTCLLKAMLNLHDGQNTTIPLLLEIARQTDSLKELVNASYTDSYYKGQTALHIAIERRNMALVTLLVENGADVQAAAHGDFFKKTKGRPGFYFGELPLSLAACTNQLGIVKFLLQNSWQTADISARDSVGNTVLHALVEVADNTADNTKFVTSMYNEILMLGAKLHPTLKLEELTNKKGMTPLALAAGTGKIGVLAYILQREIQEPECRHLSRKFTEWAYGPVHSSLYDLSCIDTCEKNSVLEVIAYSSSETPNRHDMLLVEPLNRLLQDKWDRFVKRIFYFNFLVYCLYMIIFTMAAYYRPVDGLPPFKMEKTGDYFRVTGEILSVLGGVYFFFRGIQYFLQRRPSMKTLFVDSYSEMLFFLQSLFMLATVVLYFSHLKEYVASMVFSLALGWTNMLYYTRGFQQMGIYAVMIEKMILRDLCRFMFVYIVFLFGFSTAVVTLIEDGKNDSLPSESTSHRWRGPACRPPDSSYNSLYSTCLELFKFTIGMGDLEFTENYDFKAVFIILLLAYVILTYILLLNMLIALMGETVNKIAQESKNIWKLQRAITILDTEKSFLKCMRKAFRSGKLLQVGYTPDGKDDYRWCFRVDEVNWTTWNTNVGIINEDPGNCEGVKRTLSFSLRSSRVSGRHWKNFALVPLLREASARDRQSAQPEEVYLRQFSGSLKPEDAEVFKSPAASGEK
# Chain of ATP-dependent DNA helicase Q1 (Homo sapiens) (P46063 whole entry, looked up): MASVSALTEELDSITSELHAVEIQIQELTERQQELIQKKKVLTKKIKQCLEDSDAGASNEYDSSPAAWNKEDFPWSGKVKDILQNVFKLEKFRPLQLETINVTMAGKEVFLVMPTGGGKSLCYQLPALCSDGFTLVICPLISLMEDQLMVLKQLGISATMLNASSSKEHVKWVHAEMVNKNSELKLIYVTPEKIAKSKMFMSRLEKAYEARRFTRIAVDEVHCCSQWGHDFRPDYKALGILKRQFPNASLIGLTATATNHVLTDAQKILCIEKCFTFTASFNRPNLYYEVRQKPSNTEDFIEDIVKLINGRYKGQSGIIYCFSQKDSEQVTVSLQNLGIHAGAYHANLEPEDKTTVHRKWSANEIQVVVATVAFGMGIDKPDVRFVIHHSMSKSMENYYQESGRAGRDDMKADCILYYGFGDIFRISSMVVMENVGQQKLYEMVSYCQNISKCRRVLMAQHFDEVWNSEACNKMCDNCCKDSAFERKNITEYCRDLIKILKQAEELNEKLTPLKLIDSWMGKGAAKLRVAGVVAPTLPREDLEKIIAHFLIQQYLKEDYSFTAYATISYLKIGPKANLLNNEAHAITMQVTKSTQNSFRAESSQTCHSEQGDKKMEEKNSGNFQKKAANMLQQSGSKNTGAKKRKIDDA
Structure (SMILES),outcome [1],outcome [2],Potency [3],outcome [4],outcome [5],outcome [6],outcome [7],outcome [8],outcome [9],Potency [10],Potency [11],outcome [12],outcome [13],outcome [14],outcome [15],Potency [16],Potency [17],outcome [18],outcome [19]
CCCC1O[C@@H]2C[C@H]3[C@@H]4CCC5=CC(=O)C=C[C@]5(C)[C@H]4[C@@H](O)C[C@]3(C)[C@]2(C(=O)CO)O1 (stereo partly specified),inactive,inactive,inactive,inactive,inactive,inactive,inactive,inactive,inactive,inactive,inactive,inactive,,,,,,,
Oc1ccc(O)cc1,,,inactive,inactive,inactive,inactive,inactive,inactive,inactive,inactive,,inactive,inactive,inactive,inactive,10.7 µM (active),10.4 µM (active),inactive,
CNCCC(Oc1ccccc1C)c1ccccc1 (stereo unspecified),inactive,inactive,inactive,inactive,inactive,inactive,inactive,,,inactive,,inactive,inactive,inactive,inactive,,inactive,,inactive
C1CCc2nnnn2CC1,inactive,,inactive,inactive,inactive,inactive,inactive,inactive,inactive,inactive,inactive,inactive,inactive,inactive,inactive,,inactive,inactive,inactive
CC[C@H](C)C(=O)O[C@H]1CCC=C2C=C[C@H](C)[C@H](CC[C@@H]3C[C@@H](O)CC(=O)O3)[C@H]21,inactive,inactive,,inactive,inactive,inactive,inactive,inactive,inactive,inactive,inactive,inactive,,,,inactive,,,
C[C@]12CC[C@@H]3c4ccc(O)cc4CC[C@H]3[C@@H]1CC[C@@H]2O,inactive,inactive,inactive,inactive,inactive,inactive,inactive,inactive,inactive,inactive,inactive,inactive,inactive,inactive,,inactive,inactive,inactive,inactive
CCCn1c(=O)[nH]c(=O)c2[nH]cnc21,inactive,inactive,inactive,inactive,inactive,inactive,inactive,inactive,inactive,inactive,inactive,inactive,inactive,inactive,inactive,,inactive,inactive,inactive
